Structures are written as SMILES. Compounds without any hit were thinned out: in the full panel of roughly 83,000, 20% have a hit.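 Cells were grown in 96-well plates and exposed to the test compound at a single concentration for 48 hours; results are reported as percent growth, with values below 10 considered active.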 Unmarked numbers belong to inactive results. Activity calls are given as the source filed them.

The subject of the experiment is SW-620 colon. In words: NCI-60 one-dose screen, 48 h (100 = growth as untreated, 0 = no growth, -100 = all killed). The conditions noted are these: 10 µM unless noted. As to the method:
Growth inhibition of the SW-620 human tumor cell line is measured as a screen for anti-cancer activity. Cells are grown in 96 well plates and exposed to the test compound for 48 hours. Compounds are tested at a single concentration, which is 10^-5 M for most compounds. The reported endpoint is percent growth (GI% or GIPRCNT), where numbers from 0 - 100% represent growth inhibition, and numbers from -100% - 0 represent cell death. For example, a value of 40 represents 60% growth inhibition. A value of 0 means no net growth occurred over the course of the experiment. A value of -40 indicates 40% of cells at the beginning of the experiment died by the end of the experiment. A value of -100 means all cells are dead at the end of the experiment.
NCI-60 Human Tumor Cell Lines Screen was performed using the standard one-dose NCI protocol, which is described in more detail at https://dtp.cancer.gov/discovery_development/nci-60/default.htm.
Compounds with GIPRCNT values below 10 were considered active. Activity score was based on GIPRCNT using the following formula: […]
Score is 0 for GIPRCNT values of 100 or above, 50 for GIPRCNT values of 0, and 100 for GIPRCNT values of -100.
In the case of `C[C@H]1[C@H](C)CC[C@]2(C(=O)O)CC[C@]3(C)C(=CC[C@@H]4[C@@]5(C)C/C(=C/c6cccnc6)[C@H](O)C(C)(C)[C@@H]5CC[C@]43C)[C@H]12`, the growth was 14.9% [100 µM].

In the case of `CCOC(=O)C(C(C)=O)c1nc2sc3cc(Cl)c(Cl)cc3n2c(=O)c1C#N` (stereo not given), the growth is 116%. Consider `O=S(=O)(NCCCNc1nccc(-c2c(-c3cccc(F)c3)nc3occn23)n1)c1cccc2ccccc12`, for which the growth is 24.2%. As to `CCn1cc(-c2ccnc(NCCNS(=O)(=O)c3cccc4ccccc34)c2)c(-c2cccc(O)c2)n1`, the growth is 118%. Then `O=C1CC(c2ccccc2)Cc2nc3ccc(Cl)cc3cc21` (stereo not given), with 23%; and `O=C(O)CC1CCCCC1c1ccccc1` (stereo not given), with 111%. Then `CCCn1ccnc1C(O)c1ccc(OCc2ccccc2)c(OC)c1` (stereo not given), with 98%; and `CCCCC1COc2cccc3c2N1C=C/C3=C\C(=O)n1ccc2ccccc21` (stereo not given), with 46.4%; and `O=C(NNc1ccc(-c2ccccc2)nn1)c1ccc(F)cc1`, with 100%. Take `Clc1ccc(/C=N/Nc2nc3ccccc3s2)c(Cl)c1`: the growth was 79.3%. Regarding `CC1(C)OC2[C@@H](CNC(=O)NC(=O)NC(=O)CI)O[C@@H](n3cnc4c(NC(=O)Nc5ccccc5)ncnc43)[C@H]2O1` (stereo not given in full), the growth was -41.9% (active).

Take `CC1Cc2c(ncnc2-n2cnc3ccccc32)N(C)c2ccccc21` (stereo not given): the growth is 17.7%. `CNc1cc(C(=O)O)nc(NC)n1`: the growth was 98.1%. Regarding `O=C1NC(=O)C(Cc2ccccc2)(Cc2ccccc2)N1`, the growth was 101%. Regarding `COc1ccc(/C=C2\N=C(Nc3ccccc3)N(NC(=O)c3ccccn3)C2=O)cc1`, the growth is 102%. For the compound `Ic1ccc2[nH]cc(SSc3c[nH]c4ccc(I)cc34)c2c1`, the growth is 39.4%. With `O=c1[nH]c(CN2CCN(c3cccc(Cl)c3)CC2)nc2cc(Cl)ccc12`, the growth is 99.2%. As for `COc1ccc2nc3ccccc3c(NCCNCCO)c2c1`, the growth is -18.3% (active). Then `Cc1cccc(C[C@H](NC(=O)Nc2ccc(Cl)cc2F)C(=O)N[C@@H]2C(=O)N3C[C@H](O)C[C@H]3C(=O)N3CCCC[C@H]3C(=O)N[C@@H](C)C(=O)N3C[C@H](C)C[C@H]3C(=O)O[C@H]2C)c1`, with 20.7%; and `Cc1ccccc1OC(=O)c1cccc(Cl)c1`, with 101%. For the compound `CCOc1ccccc1/C=N\Nc1ccc(S(=O)(=O)c2ccc(N/N=C/c3ccccc3OCC)cc2)cc1`, the growth is 97.9%. As to `O=C1CC(c2ccc3c(c2)OCO3)Nc2ccccc21` (stereo not given), the growth was 19.2%. Consider `COCCCNc1nc(NC(=O)c2cc(OC)cc(OC)c2)cc(-c2cccnc2)n1`, for which the growth is 101%. As to `CC(=O)n1cc(C=O)c2ccccc21`, the growth was 102%. For the compound `COc1ccc(/C=C(/C2=NCCN2)n2ccc3ccccc32)cc1`, the growth was 87.1%.

In the case of `COc1cc2c(c(Br)c1N)-c1cc(Br)c(N)cc1C2=O`, the growth is 75.3%. Turning to `O=C(NNc1ccc(-c2ccccc2)nn1)c1ccccc1`, the growth is 103%. Then `CC(C)C1=NOC(=O)C1=Cc1cn(-c2ccccc2)nc1-c1cccc([N+](=O)[O-])c1`, with 57.8%; and `Cc1cc2c(C(C)C)c(O)c(O)c(C=NCc3ccoc3)c2c(O)c1-c1c(C)cc2c(C(C)C)c(O)c(O)c(C=NCc3ccco3)c2c1O`, with 24.6%.

For the compound `Cn1cc(-c2noc(C(=O)c3cn(C)c4ncc(Br)cc34)n2)c2ccccc21`, the growth is 96.5%. In the case of `CC(C)(C)c1cc(C(=O)Nc2cc3ccccc3cc2C(=O)NCCN)cc(C(C)(C)C)c1`, the growth is -66.4% (active).

In the case of `C#CCOc1ccc(C2=NN(CC3CC3)C3N=C(Cl)c4ncn(CC5CC5)c4N23)cc1OCC#C` (stereo not given), the growth is 91.8%. Then `Oc1ccc(N=Nc2nccs2)c(O)c1`, with 41.3%. As for `C=C(C)[C@@H]1CC[C@]2(COCCCN)CC[C@]3(C)[C@H](CC[C@@H]4[C@@](C)(CCCNCCCN)[C@H](C(=C)C)CC[C@]43C)[C@@H]12`, the growth is -67% [100 µM] (active). On to `Cc1cc(-c2ccc(N=Nc3c(S(=O)(=O)O)cc4cc(S(=O)(=O)O)cc(N)c4c3O)c(C)c2)ccc1N=Nc1cc(S(=O)(=O)O)c2ccccc2c1O`, for which the growth is 109%. Then `COc1ccc(C=C2c3ccccc3-c3ccccc32)cc1`, with 19.4%. As to `CCOC(=O)c1nn(C2CCCCO2)c2ccc(NC(=O)CSc3nc4ccccc4c(=O)[nH]3)cc12` (stereo not given), the growth is 105%. Then `C=C(C)[C@@H]1CC[C@]2(C(=O)OC)CC[C@]3(C)[C@H](CC[C@@H]4[C@@](C)(CCc5nn[nH]n5)[C@H](C(=C)C)CC[C@]43C)[C@@H]12`, with -19.6% [100 µM] (active); and `O=C(O)c1cn(C2CC2)c2cc(N3CCN(Cc4c(O)ccc5ccccc45)CC3)c(F)cc2c1=O`, with 28.2%; and `COc1cc(/C=C/C(=O)/C=C/c2ccc(-n3ccnc3)cc2)ccc1O`, with 8.7% (active).

The values are drawn from PubChem BioAssay (NCI).
